Our source for the Potency values is PubChem BioAssay (Tox21).

Inconclusive results are not listed. Activity calls are given as the source filed them. Unless noted, calls come from the whole dose curve; as a rule, active = well fitted curve in the direction sought with a large enough effect in the repeat runs; inconclusive = weak or mixed curves; inactive = no such curve, though single readings can be large; an effect the other way counts as inactive or inconclusive.

Assay [1] is described as follows: qHTS assay for small molecule agonists of the p53 signaling pathway (AID 651631; calls by dose curve; note: nearly all actives have a fitted effect of over 15% in size; note: potency is the fitted concentration of half-maximal effect). The method in brief:
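HCT-116 cells carrying a stable p53 response element–beta-lactamase reporter were plated, rested 5 h at 37 °C, then exposed to compound in DMSO for 16 h at 37 °C; reporter activity was read as FRET substrate fluorescence after 2 h at room temperature.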
(In qHTS, concentration-response curves come from the screen itself.)

Assay [2] can be described thus: qHTS assay for small molecules that induce genotoxicity in human embryonic kidney cells expressing luciferase-tagged ATAD5 (AID 651632). Note: nearly all actives have a fitted effect of over 15% in size. The gist of the method: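 A rise in luciferase signal from ATAD5-tagged HEK293T cells marks genetic stress. Cells were exposed to compounds for 16 hr at 37C, 5% CO2, then luciferase was quantified after a 30 min room-temperature incubation with Amplite.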

The nature of assay [3]: qHTS assay for small molecule agonists of the p53 signaling pathway - cell viability (AID 651633; calls by dose curve; note: series mostly up to about 83 µM; nearly all actives have a fitted effect of over 30% in size). The method in brief: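 p53RE-bla cells, seeded at 4,000 per well and rested 5 h at 37 C/5% CO2, received compounds in DMSO for 16 h at 37 C. CellTiter-Glo was then added, and luminescence was read after 30 min at room temperature to gauge cytotoxicity.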
Assay [4] in a line: qHTS assay for small molecules that induce genotoxicity in human embryonic kidney cells expressing luciferase-tagged ATAD5 - cell viability (AID 651634; calls by dose curve; note: nearly all actives have a fitted effect of over 25% in size). The gist of the method: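 Cytotoxicity counter-readout: after 15.5 hr compound treatment at 37C, live-cell protease activity in ATAD5-luciferase HEK293T cells measured by CellTiter-Fluor fluorescence, 30 min development at 37C.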

Assay [5] can be described thus: qHTS assay for small molecule disruptors of the mitochondrial membrane potential - cell viability (AID 720634; calls by dose curve;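 note: human HepG2 liver cancer cells; series mostly up to about 83 µM; nearly all actives have a fitted effect of over 20% in size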). The gist of the method: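 Cytotoxicity was quantified from ATP content by CellTiter-Glo luminescence in the same wells as the MMP dye read-out. HepG2 (2,000 cells/well) were plated overnight and exposed to compounds for 1 hr at 37 C.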
A short description of assay [6]: qHTS assay to test for compound auto fluorescence at 590 nm (red) in HepG2 cells (AID 720674). The method in brief: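 Rose Bengal sodium served as the red fluorophore standard. HepG2 monolayers (overnight attachment, MEM with 10% FBS) were exposed to test compounds for 1 hr at 37 C and read at Ex 540/Em 590 nm.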
A short description of assay [7]: qHTS assay to test for compound auto fluorescence at 535 nm (green) in HepG2 cells (AID 720675).
Assay [8] can be described thus: qHTS assay to test for compound auto fluorescence at 460 nm (blue) in HEK293 cells (AID 720678). The method in brief: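 Intrinsic compound fluorescence is recorded in live HEK293 cultures after overnight incubation at 37C, 5% CO2, using excitation 405 nm and emission 460 nm. Values are referenced to triamterene.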
Assay [9] can be described thus: qHTS assay for small molecule disruptors of the mitochondrial membrane potential (AID 720635). The gist of the method:
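HepG2 cells (2,000/well) attached overnight at 37C, then took compound for 1 hr at 37C, 5% CO2. Mito-MPS dye was added for 30 min; fluorescence was read at 490/535 nm (monomers) and 540/590 nm (aggregates).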

Assay [10] in a line: qHTS assay to test for compound auto fluorescence at 590 nm (red) in HEK293 cells (AID 720679). The gist of the method: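 Red autofluorescence, HEK293 cells: 2,000 cells/well; attach 4-5 hr 37C; add 23 nL cpd or DMSO; incubate o/n 37C 5% CO2; read Ex540/Em590; Rose Bengal sodium reference.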

As for `CCOC(=O)C1=C[C@@H](OC(CC)CC)[C@H](NC(C)=O)[C@@H](N)C1`, the Potency entry in assay [1], in assay [2], in assay [3], in assay [4], in [5] and in assay [6] was “inactive” throughout. For the same molecule, the Potency entry in [7] and in assay [8] was “inactive” each time.

For the molecule `O=P(O)(O)OC(Cn1cncn1)(Cn1cncn1)c1ccc(F)cc1F`, the Potency entry in assay [1], in assay [2], in assay [3], in [4], in [5] and in [9] was “inactive” throughout. The Potency result in assay [6], in assay [7], in assay [8] and in assay [10] was “inactive” each time.

For `Nc1c(Br)cc(Br)cc1CNC1CCC(O)CC1` (stereo not drawn), the Potency result in [1], in [2], in assay [3], in [4], in [5] and in [6] was “inactive” in each case. Besides, the Potency entry in [7], in [8] and in assay [10] was “inactive” throughout.

For the molecule `N=C(N)c1ccc(OCCCOc2ccc(C(=N)N)cc2Br)c(Br)c1`, the Potency result in assay [1], in assay [2], in assay [3], in assay [4], in assay [5] and in [9] was “inactive” throughout. The Potency result in assay [6], in assay [7], in [8] and in [10] was “inactive” throughout.

Regarding `CCCCCCCCCCCCCCCCCCOP(=O)([O-])OC1CC[N+](C)(C)CC1`, the Potency result in assay [1], in assay [2], in assay [3], in assay [4], in assay [5] and in assay [9] was “inactive” in each case. For the same molecule, the Potency entry in [6], in [7], in assay [8] and in assay [10] was “inactive” each time.

Turning to `OC[C@H]1O[C@@H](O[C@H]2[C@H](O)[C@@H](O)[C@H](O)O[C@@H]2CO)[C@H](O)[C@@H](O)[C@@H]1O`, the Potency result in [1], in assay [2], in assay [3], in [4], in [5] and in assay [6] was “inactive” each time. The Potency result in assay [7], in assay [8] and in assay [10] was “inactive” throughout.

Take `CCCCCCCCCCCCCCCCCC(=O)[O][Al]`: the Potency entry in [1], in assay [2], in [3], in assay [4], in [5] and in [6] was “inactive” throughout. For the same molecule, the Potency result in assay [7], in assay [8] and in [10] was “inactive” each time.

On to `Cc1ncc(C[n+]2csc(CCOP(=O)(O)OP(=O)(O)O)c2C)c(N)n1`, for which the Potency result in assay [1], in [2], in [3], in assay [4], in assay [5] and in [6] was “inactive” in each case. Further, the Potency entry in [7], in assay [8] and in assay [10] was “inactive” each time.

As to `C=CCSSSCC=C`, in assay [1], the Potency is 9.44 µM (active). Further, the Potency result in assay [2], in assay [3], in assay [4], in assay [5], in assay [6] and in [7] was “inactive” in each case. The Potency entry in assay [8] and in [10] was “inactive” throughout.

Take `Cc1cccc(C)c1N(CCCc1cccnc1)C(=O)C(C)N` (stereo not drawn): the Potency entry in assay [1], in assay [2], in [3], in assay [4], in assay [5] and in assay [6] was “inactive” in each case. The Potency entry in assay [7], in assay [8] and in [10] was “inactive” each time.

In the case of `C[C@@H](O)[C@H]1C(=O)N2C(C(=O)[O-])=C(SC3Cn4cnc[n+]4C3)[C@H](C)[C@H]12` (stereo partly drawn), the Potency entry in assay [1], in [2], in assay [3], in assay [4], in assay [5] and in assay [6] was “inactive” throughout. The Potency entry in assay [7], in assay [8] and in [10] was “inactive” in each case.

Turning to `CC1(C)[C@@H]2CC[C@@]1(C)[C@H](OC(=O)CSC#N)C2`, the Potency entry in [1], in assay [2], in assay [3], in assay [4], in assay [5] and in assay [6] was “inactive” each time. Further, the Potency entry in assay [7], in assay [8] and in assay [10] was “inactive” in each case.

For the molecule `CN1c2c(nc(N)[nH]c2=O)NCC1CNc1ccc(C(=O)NC(CCC(=O)O)C(=O)O)cc1` (stereo not drawn), the Potency result in assay [1], in assay [2], in assay [3], in [4], in [5] and in assay [6] was “inactive” each time. In addition, the Potency entry in assay [7], in [8] and in assay [10] was “inactive” each time.

For the molecule `CC(=O)O[C@H]1C[C@@H]2CC[C@@H]3[C@H](CC[C@@]4(C)[C@H]3C[C@H](N3CC[N+](C)(C)CC3)[C@@H]4OC(C)=O)[C@@]2(C)C[C@@H]1N1CC[N+](C)(C)CC1`, the Potency result in [1], in [2], in assay [3], in assay [4], in assay [5] and in assay [6] was “inactive” each time. Further, the Potency entry in [7], in assay [8] and in assay [10] was “inactive” in each case.

As for `CC1(C)C2CC[C@]3(C)[C@H](C(=O)C=C4[C@@H]5C[C@@](C)(C(=O)O)CC[C@]5(C)CC[C@]43C)[C@@]2(C)CC[C@@H]1O[C@H]1O[C@H](C(=O)O)[C@@H](O)[C@H](O)[C@H]1O[C@@H]1O[C@H](C(=O)O)[C@@H](O)[C@H](O)[C@H]1O` (stereo partly drawn), the Potency entry in assay [1], in assay [2], in assay [3], in [4], in assay [5] and in assay [6] was “inactive” each time. In addition, the Potency entry in assay [7], in assay [8] and in assay [10] was “inactive” throughout.

For `O=C(O)c1nc(=O)[nH]c(=O)[nH]1`, the Potency result in [1], in [2], in [3], in assay [4], in assay [5] and in assay [6] was “inactive” throughout. Moreover, the Potency result in assay [7], in assay [8] and in assay [10] was “inactive” in each case.

`Oc1cc(O)cc(O)c1`: the Potency entry in [1], in assay [2], in assay [3], in [4], in [5] and in assay [6] was “inactive” in each case. For the same molecule, the Potency result in assay [7], in assay [8] and in assay [10] was “inactive” each time.

On to `N#Cc1ccc2c(c1)N(CCCN1CCC(O)CC1)c1ccccc1S2`, for which the Potency in assay [1] was 26.6 µM (active). In addition, the Potency result in assay [2], in assay [3], in assay [4], in [5], in assay [6] and in assay [7] was “inactive” in each case. Further, the Potency entry in assay [8] and in [10] was “inactive” throughout.

Consider `NC(=O)OCC(O)COc1ccc(Cl)cc1` (stereo not drawn), for which the Potency entry in [1], in assay [2], in assay [3], in assay [4], in assay [5] and in assay [6] was “inactive” each time. Also, the Potency result in assay [7], in assay [8] and in assay [10] was “inactive” each time.
